Compound activity deposited in PubChem BioAssay by National Center for Advancing Translational Sciences (NCATS).
The list is not random: actives were taken first. Their share in the collection is about 19%.
TDP1 cell noCPT: qHTS for Inhibitors of human tyrosyl-DNA phosphodiesterase 1 (TDP1): qHTS in cells in absence of CPT; 15% of 420,000 active; Potency, µM (series often up to 46.2 µM), most hits filed as inhibitors; AID 686978, 2013; DT40 Tdp1-/- hTDP1 cells, no CPT, ATP luminescence, 48 h; also: nearly all actives have a fitted effect of over 55% in size
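Luminescent ATP content (CellTiter-Glo) served as the growth readout. Knockout chicken DT40 cells expressing human TDP1 were exposed to compounds without camptothecin for a minimum 48 hr at 37 °C.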
HT1080 IDH1KD tx: kills HT-1080 cells with IDH1 knockdown; AID 686971; 2% of 360,000 active; HT-1080 IDH1 knockdown viability, ATP luminescence, 48 h; Potency, µM (highest dose often 46.1 µM), hits mostly cytotoxic
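Using the IDH1-knockdown HT-1080 line run in the same batch and compound series as the NT line, viability after 48 h at 37 °C was determined by CellTiter-Glo luminescence and expressed as % activity.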
KB-V1 cytotox: kills drug-selected multidrug resistant KB-V1 cells | KB-V1 MDR cells viability, CellTiter-Glo, 72 h | Potency, µM (series often up to 46.1 µM), most hits filed as cytotoxic | 3.4% of 400,000 active; also: nearly all actives have a fitted effect of over 60% in size
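Following 72 h at 37 degrees C with compound, KB-V1 cell viability was read by CellTiter-Glo luminescence, medium being phenol-red-free DMEM plus 10% FBS; concentration-response parameters came from normalized, curve-fitted qHTS data.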
KB-3-1 tox: KB-3-1 parental cell cytotoxicity; KB-3-1 viability, CellTiter-Glo ATP luminescence, 72 h; Potency, µM (titrated, usually from 46.1 µM), actives largely listed as cytotoxic; 1.4% of 400,000 active; also: nearly all actives have a fitted effect of over 60% in size
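Cytotoxicity measured as CellTiter-Glo luminescence after 72 h at 37 C. Compound titrations were pinned onto drug-naive KB-3-1 parental adenocarcinoma cells grown in DMEM with 10% FBS, and normalized data fitted to concentration-response curves.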
HT1080NT lethal: kills 2HG-producing HT-1080-NT fibrosarcoma cells; HT-1080-NT fibrosarcoma viability, CellTiter-Glo ATP luminescence, 48 h; Potency, µM (titrated, usually from 46.1 µM), actives largely listed as cytotoxic; 1.6% of 360,000 active; AID 686970;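 also: NT is the 2HG producing partner of a matched IDH1 knockdown line; nearly all actives have a fitted effect of over 55% in size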
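Read-out is CellTiter-Glo luminescence after 10 minutes at room temperature, following 48 hours' compound treatment of HT-1080-NT cells (750 cells/well, RPMI, 5% FBS, 37 degrees C).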
DT40 TDP1 CPT: growth inhibition of DT40 Tdp1-/-;hTDP1 cells with camptothecin (screen for TDP1 inhibitors); Potency, µM (doses to about 46.2 µM), usual class: inhibitors; 12% of 420,000 active; chicken DT40 Tdp1-/-;hTDP1 cells + 20 nM CPT, ATP luminescence, 48 h; also: nearly all actives have a fitted effect of over 55% in size
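Chicken DT40 Tdp1-/- cells complemented with human TDP1, 400 cells/well, exposed to compounds plus 20 nM camptothecin for at least 48 h at 37 C; viability read as ATP content by CellTiter-Glo luminescence.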
A number is an active result; i = inactive; ? = inconclusive; nt = not tested or not shown; [ ] = remark or other dose. Calls follow the shape of the dose curve; as a rule, active = well fitted curve in the direction sought with a large enough effect; inconclusive = small, poorly fitted or top-dose-only effect, or another doubt; inactive = no such curve, though single readings can be large; an effect the other way counts as inactive or inconclusive.

SMILES	TDP1 cell noCPT	HT1080 IDH1KD tx	KB-V1 cytotox	KB-3-1 tox	HT1080NT lethal	DT40 TDP1 CPT
Cc1cccc(N(Cc2cc3ccccc3[nH]c2=O)C(=O)c2cccs2)c1	23.1µM	i	i	i	i	?
COc1cc(C(=O)Nc2sc3c(c2C#N)CCCC3)c(Br)c(OC)c1OC	3.26µM	nt	nt	nt	nt	?
Cc1cccc(CNC(=O)c2cnn(-c3nccc(-c4cc5ccccc5o4)n3)c2C2CC2)n1	?	nt	nt	nt	nt	i[9.04 µM]
COc1ccc(CCNC(=O)c2ccc(SC)cc2OC)cc1	?	i	i	i	i	i
Cc1ccc(CSc2nc3cccnc3n2Cc2ccc(C(=O)NCc3ccco3)cc2)cc1	i	nt	nt	nt	nt	i
Cc1cc(N2CCCC2)c(F)cc1/C=C\[N+](=O)[O-]	?	?	?	?	?	23µM
CCOc1ccc(NS(=O)(=O)c2ccc(NC(=S)NC(=O)C(C)C)cc2)cc1	?	?	i	i	?	21µM
COC(=O)C1=CN(Cc2ccc(C)cc2)C=C(C(=O)OC)C1c1cc(OC)c(OC)c(OC)c1	?	i	i	i	i	16.4µM
Cc1ccc2c(c1)cc(CN(Cc1ccco1)C(=O)COc1ccccc1)c1nnnn12	23µM	i	?	?	i	?
COc1cc(OC)cc(C(=O)N2CCCc3ccccc32)c1	?	i[9.24 µM]	i	i	?	16µM
Cc1cccc(N2CCN(C(=O)c3cnn(-c4ccc(F)cc4F)c3C3CCN(C(=O)OC(C)(C)C)CC3)CC2)c1C	21µM	nt	i	?	nt	21µM
COc1ccc([C@H]2/C=C\CN(Cc3ccc(N(C)C)cc3)[C@@H](C)C(=O)N2Cc2ccc(F)cc2)cc1	?	i	i	i	i	?
Cn1c(=O)[nH]c(=O)c2c1nc(N1CCCC1)n2CCCSc1nc2ccccc2o1	?	i	i	i	i	23.1µM
CN1/C(=C\C(=O)c2cccs2)Sc2ccccc21	10.3µM	?	?	i	?	?
COc1ccc2cc1Oc1cc3c(cc1OC)CC[N+](C)(C)[C@H]3Cc1ccc(cc1)Oc1c(OC)c(OC)cc3c1[C@@H](C2)[N+](C)(C)CC3	?	nt	nt	nt	nt	i
CC(=O)c1ccccc1NC(=O)COC(=O)CCC1CCCC1	i	i	i	i	i[9.24 µM]	i
Cc1cc(OC(=O)c2ccc(S(=O)(=O)N3CCOCC3)cc2)c([N+](=O)[O-])c(=O)[nH]1	i	i	i	i	i	i
CCc1ccccc1NC(=O)Cn1c(=O)n(-c2ccc(C)cc2)c(=O)c2cc(OC)c(OC)cc21	i	nt	i	i	nt	i
COc1ccc(C(=O)NC(=S)Nc2ccc(Cl)c(C(=O)O)c2)cc1	i	i	i	i	i	i
CCc1ccccc1-n1nnc(-c2nsc(NC(=O)c3ccc(C)c(C)c3)n2)c1C	18µM	nt	nt	nt	nt	?
Cc1ccc(Cl)cc1N1CCN(S(=O)(=O)c2ccc(-c3cnc(C4CC4)o3)cc2)CC1	13µM	nt	?	?	nt	?
CCc1nc2c(c(=O)[nH]1)C1(CCCC1)Cc1ccccc1-2	i	i	i	i	i	i
CC(=O)c1cccc(NC(=O)CCc2nc3sc4c(c3c(=O)[nH]2)CCCC4)c1	13µM	i	i	i	?	?
CCOc1ccccc1NC(=O)Cn1nc(N2CCN(c3ccccc3)CC2)ccc1=O	18µM	nt	i	i	nt	?
O=C(CC(=O)c1ccccc1)Nc1ccccn1	i	i	i	i	i	i
SMILES	TDP1 cell noCPT	HT1080 IDH1KD tx	KB-V1 cytotox	KB-3-1 tox	HT1080NT lethal	DT40 TDP1 CPT
Cc1ccccc1NC1=C(Cl)C(=O)N(C2CCCCC2)C1=O	?	i	?	i	i	?
Cc1ccc(S(=O)(=O)CCC(=O)OCC(=O)NCCc2ccc(F)cc2)cc1	i	i	i	i	i	i
COC(=O)c1[nH]c2ccc(C)cc2c1NC(=O)CN1CCc2cc(OC)c(OC)cc2C1	23µM	i	i	i	i	16µM
CC1(C(=O)NS(=O)(=O)c2cccc(C#N)c2)CCN1C(=O)Cc1ccc(Cl)cc1Cl (configuration not stated)	i	i	i	i	i	i
Cc1cccc(C)c1NC(=O)Nc1nc(C(N)c2ccccc2Cl)cs1 (configuration not stated)	16µM	?	i	i	?	?
O=C(CCCC(=O)NNC(=O)Nc1ccccc1)NNC(=O)Nc1ccccc1	i	i	i	i	i	i
CS(=O)(=O)c1ccc(C(=O)Nc2nc(-c3ccco3)c(-c3ccco3)s2)cc1	20.6µM	i	?	i	i	?
CC(C)c1ccc(N(CC(=O)O)S(=O)(=O)c2ccc3[nH]c(=O)c(=O)[nH]c3c2)cc1	i	nt	nt	nt	nt	i
COc1ccc(N2CCN(C(=O)c3cc(-c4ccc(F)cc4)[nH]c3C)CC2)cc1	i	i	i	i	i	i
CCC(c1nnnn1-c1ccc2c(c1)OCCO2)N1CCN(c2ccc(C)cc2)CC1 (configuration not stated)	?	i	i	18µM	i	?
O=C(c1ccco1)N1CCN(Cc2cn[nH]c2-c2cccc3ccccc23)CC1	23µM	i	?	i	i	?
COCCCNC(=O)C[C@@H]1C[C@@]2(C(=O)OC)CCCCC=C2N(CCc2ccc(OC)c(OC)c2)C1=O	?	i	i	i	i	i
CCOc1ccc(NC(=O)C2=NN(c3ccccc3)C(=O)CC2)cc1S(=O)(=O)N1CCCCC1	?	i	i	i	i	?
COCCn1c(=O)c(-c2cccc(C#N)c2)nc2cnc(N(C)C)nc21	i	nt	nt	nt	nt	i
O=S(=O)(c1ccc(=S)[nH]c1)N1CCN(Cc2ccccc2)CC1	?	i	i	i	i	?
CC1=C(C(=O)N(C(C)C)C(C)C)CC(CC(=O)NC2CC2)C(=O)N1Cc1ccc(F)cc1 (configuration not stated)	i	?	i	i	i	i
